Laboratory results taken from the supplement of paper PMC8975748.
Counter-ions that a name gives are not always drawn.

Tested on: Saccharomyces cerevisiae BY4741 SeMeCo community
Test: z-score of subpopulation abundance vs DMSO median, subpopulation auxotrophic for HU; higher = larger share of this subpopulation than in DMSO controls
Conditions: 10 µM; 24 h; SM minimal medium; subpopulation (auxotrophy): HU
Procedure: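 Fluorescent four-plasmid SeMeCo (self-establishing metabolically cooperating S. cerevisiae BY4741 community; plasmids pH-mRuby2, pL-mWasabi, pU-eCFP, pM-TagRFP657) was grown 24 h in minimal SM medium with each Selleck FDA-approved drug at 10 µM in 384-well plates. Cells were fixed and imaged by high-content confocal microscopy. For each auxotrophic subpopulation (and the prototroph), a z-score gives the deviation from the DMSO vehicle-control population median.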

Question: Which “z-score of subpopulation abundance” value does the source give for `CCOC(=O)Nc1ccc(NCc2ccc(F)cc2)cc1N` [Retigabine] here?
Answer: -0.59

Question: Which “z-score of subpopulation abundance” value does the source give for `COc1ccc2c3c([nH]c2c1)C(C)=NCC3` [Harmaline] here?
Answer: -7.98

Question: `COc1cc2c(cc1OC)C1CC(=O)C(CC(C)C)CN1CC2` (stereo not given) [Tetrabenazine (Xenazine)] was tested. Which “z-score of subpopulation abundance” value did it give?
Answer: -1.24

Question: For `O=c1cccc2n1C[C@@H]1CNC[C@H]2C1` [Cytisine], which “z-score of subpopulation abundance” value is on record?
Answer: -0.56

Question: How did the “z-score of subpopulation abundance” value turn out when `COC(=O)C1=CCCN(C)C1` [Arecoline HBr] was run?
Answer: 0.06

Question: For `CN1[C@@H]2C[C@@H](OC(=O)[C@H](CO)c3ccccc3)C[C@H]1[C@@H]1O[C@@H]12` [Scopolamine HBr trihydrate], which “z-score of subpopulation abundance” value is on record?
Answer: -0.46

Question: How did the “z-score of subpopulation abundance” value turn out when `CN(C)[C@@H]1C(=O)C(C(N)=O)=C(O)[C@@]2(O)C(=O)C3=C(O)c4c(O)ccc(Cl)c4[C@@](C)(O)[C@H]3C[C@@H]12` [Chlortetracycline HCl] was run?
Answer: -0.42

Question: For `CCC1=C[C@H]2CN3CCc4c([nH]c5ccccc45)[C@](C(=O)OC)(C2)[C@H]13` [Catharanthine], which “z-score of subpopulation abundance” value is on record?
Answer: -0.39

Question: Which “z-score of subpopulation abundance” value does the source give for `CN(C)[C@@H]1C(=O)C(C(N)=O)=C(O)[C@@]2(O)C(=O)C3=C(O)c4c(O)cccc4[C@@](C)(O)[C@H]3[C@H](O)[C@@H]12` [Oxytetracycline Dihydrate] here?
Answer: -0.06

Question: Which “z-score of subpopulation abundance” value does the source give for `NCC(O)c1ccc(O)cc1` (racemic) [(+,-)-Octopamine HCl] here?
Answer: 0.29

Question: With `COc1ccc(C=O)cc1` [p-Anisaldehyde] as the compound, how does the “z-score of subpopulation abundance” value read?
Answer: -0.72

Question: Which “z-score of subpopulation abundance” value does the source give for `C=CC[C@]1(O)CC[C@H]2[C@@H]3CCC4=CC(=O)CCC4=C3C=C[C@@]21C` [Altrenogest] here?
Answer: -1.33

Question: With `C[N+]12CCC(CC1)C(OC(=O)C(O)(c1ccccc1)c1ccccc1)C2` (stereo not given) [Clidinium Bromide] as the compound, how does the “z-score of subpopulation abundance” value read?
Answer: -0.29

Question: For `C=C(C)[C@H]1Cc2c(ccc3c2O[C@@H]2COc4cc(OC)c(OC)cc4[C@@H]2C3=O)O1` [Rotenone (Barbasco)], which “z-score of subpopulation abundance” value is on record?
Answer: 1.02

Question: `CC[N+](C)(CC)CCOC(=O)C(O)(c1ccccc1)c1ccccc1` [Methylbenactyzine Bromide] was tested. Which “z-score of subpopulation abundance” value did it give?
Answer: -0.63

Question: Which “z-score of subpopulation abundance” value does the source give for `Cc1cc(O)ccc1Cl` [Chlorocresol] here?
Answer: -1.07

Question: Which “z-score of subpopulation abundance” value does the source give for `CN1C(=O)COc2c(C(=O)NC3CN4CCC3CC4)cc(Cl)cc21` (stereo not given) [Azasetron HCl] here?
Answer: -0.34

Question: How did the “z-score of subpopulation abundance” value turn out when `CC1(C)SC2C(N)C(=O)N2C1C(=O)O` (stereo not given) [6-Aminopenicillanic acid] was run?
Answer: 0.4

Question: With `Oc1cc(Cl)ccc1Oc1ccc(Cl)cc1Cl` [Triclosan] as the compound, how does the “z-score of subpopulation abundance” value read?
Answer: 0.43

Question: Which “z-score of subpopulation abundance” value does the source give for `C[CH2][Hg][S]c1ccccc1C(=O)[O-].[Na+]` [Thimerosal] here?
Answer: 6.59

Question: With `C=CN1CCCC1=O.II` [Povidone iodine] as the compound, how does the “z-score of subpopulation abundance” value read?
Answer: 1.56

Question: For `CC(=O)O[C@H]1C[C@@H]2CC[C@@H]3[C@H](CC[C@@]4(C)[C@H]3C[C@H]([N+]3(C)CCCCC3)[C@@H]4OC(C)=O)[C@@]2(C)C[C@@H]1[N+]1(C)CCCCC1` [Pancuronium dibromide], which “z-score of subpopulation abundance” value is on record?
Answer: -0.53

Question: How did the “z-score of subpopulation abundance” value turn out when `CN1[C@@H]2CC[C@H]1C[C@@H](OC(=O)[C@H](CO)c1ccccc1)C2` [Hyoscyamine] was run?
Answer: -0.35

Question: Which “z-score of subpopulation abundance” value does the source give for `C[N+](C)(C)CCCCCCCCCC[N+](C)(C)C` [Decamethonium Bromide] here?
Answer: -0.06

Question: `CN[C@@H]1[C@@H](O)[C@@H](O[C@@H]2[C@@H](O)[C@H](O[C@H]3O[C@H]([C@@H](C)O)[C@@H](O)[C@H](O)[C@H]3N)[C@@H](N)C[C@H]2N)OC[C@]1(C)O` [Geneticin (G418 Sulfate)] was tested. Which “z-score of subpopulation abundance” value did it give?
Answer: -0.46

Question: With `NC(=O)CN1CCCC1=O` [Piracetam] as the compound, how does the “z-score of subpopulation abundance” value read?
Answer: 0.46

Question: `C#C[C@]1(O)C=C[C@H]2[C@@H]3CCC4=CC(=O)CC[C@@H]4[C@H]3CC[C@@]21CC` [Gestodene] was tested. Which “z-score of subpopulation abundance” value did it give?
Answer: -0.67

Question: `CCCN1C[C@H](CSC)C[C@@H]2c3cccc4[nH]cc(c34)C[C@H]21` [Pergolide Mesylate] was tested. Which “z-score of subpopulation abundance” value did it give?
Answer: -0.93

Question: With `N[C@@H]1C[C@H]1c1ccccc1` [Tranylcypromine (2-PCPA) HCl] as the compound, how does the “z-score of subpopulation abundance” value read?
Answer: 0.44

Question: For `C=CCN1C[C@H](C(=O)N(CCCN(C)C)C(=O)NCC)C[C@@H]2c3cccc4[nH]cc(c34)C[C@H]21` [Cabergoline], which “z-score of subpopulation abundance” value is on record?
Answer: 0.39

Question: Which “z-score of subpopulation abundance” value does the source give for `C[C@H]1O[C@H](O[C@H]2[C@H](O)[C@@H](O)[C@@H](O)[C@H](O)[C@@H]2O)[C@@H](N)C[C@@H]1NC(=N)C(=O)O` [Kasugamycin hydrochloride] here?
Answer: -0.33

Question: Which “z-score of subpopulation abundance” value does the source give for `C[N+]1(C)[C@@H]2C[C@@H](OC(=O)[C@H](CO)c3ccccc3)C[C@H]1[C@@H]1O[C@@H]12` [Methscopolamine] here?
Answer: 0.7

Question: Which “z-score of subpopulation abundance” value does the source give for `CCN(C)C(=O)Oc1cccc([C@H](C)N(C)C)c1` [Rivastigmine Tartrate] here?
Answer: -0.86

Question: How did the “z-score of subpopulation abundance” value turn out when `CC(NC(C)(C)C)C(=O)c1cccc(Cl)c1` (stereo not given) [Amfebutamone (Bupropion) HCl] was run?
Answer: -0.9

Question: `CC(C)=CCOc1c2occc2cc2ccc(=O)oc12` [Imperatorin] was tested. Which “z-score of subpopulation abundance” value did it give?
Answer: 0.85

Question: For `CN(C)[C@@H]1C(=O)C(C(N)=O)=C(O)[C@@]2(O)C(=O)C3=C(O)c4c(O)cccc4[C@@](C)(O)[C@H]3[C@H](O)[C@@H]12` [Oxytetracycline (Terramycin)], which “z-score of subpopulation abundance” value is on record?
Answer: 0.99

Question: For `CN1c2ccccc2C(NCCCCCCC(=O)O)c2ccc(Cl)cc2S1(=O)=O` (stereo not given) [Tianeptine sodium], which “z-score of subpopulation abundance” value is on record?
Answer: -1.1

Question: `CC[C@H]1[C@@H]2C[C@H]3[C@@H]4N(C)c5ccccc5[C@]45C[C@@H]([C@@H]2[C@H]5O)N3[C@@H]1O` [Ajmaline] was tested. Which “z-score of subpopulation abundance” value did it give?
Answer: -0.28

Question: With `Cc1cc(C(C#N)c2ccc(Cl)cc2)c(Cl)cc1NC(=O)c1cc(I)cc(I)c1O` (stereo not given) [Closantel] as the compound, how does the “z-score of subpopulation abundance” value read?
Answer: 0.25

Question: For `CC(C)(O)C(Cl)(Cl)Cl` [Chlorobutanol], which “z-score of subpopulation abundance” value is on record?
Answer: 0.05
